Bioassay records as filed in PubChem BioAssay.
An excerpt weighted towards active compounds, which were near 10% of everything screened.
RORgamma inh: inhibitors of mouse ROR gamma transcriptional activity; P51450; Drosophila S2 Gal4-RORgamma UAS-luciferase reporter, 20 h; Potency, µM (series often up to 53.6 µM), for the others: top-dose activity change, negative = inhibition, actives largely listed as inhibitors; 310,000 tested, 5.4% active; AID 2551; note: % is set by controls: 0 for no effect and ±100 for the full control effect; nearly all actives have a fitted effect of over 60% in size
Target sequence (P51450 whole entry, looked up, the tested form may be a part): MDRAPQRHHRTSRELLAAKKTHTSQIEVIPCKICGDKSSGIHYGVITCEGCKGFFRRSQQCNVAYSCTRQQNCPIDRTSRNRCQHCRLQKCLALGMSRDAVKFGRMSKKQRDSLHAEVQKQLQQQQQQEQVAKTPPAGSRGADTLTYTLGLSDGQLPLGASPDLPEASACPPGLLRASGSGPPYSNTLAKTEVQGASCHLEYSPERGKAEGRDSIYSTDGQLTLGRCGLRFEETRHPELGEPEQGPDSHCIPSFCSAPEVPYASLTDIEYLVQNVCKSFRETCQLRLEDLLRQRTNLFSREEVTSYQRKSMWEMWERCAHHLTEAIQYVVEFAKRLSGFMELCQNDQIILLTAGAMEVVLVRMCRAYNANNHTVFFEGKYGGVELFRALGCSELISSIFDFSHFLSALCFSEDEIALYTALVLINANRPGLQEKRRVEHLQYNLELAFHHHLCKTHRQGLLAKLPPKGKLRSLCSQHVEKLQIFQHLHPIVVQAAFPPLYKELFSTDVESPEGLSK
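Luminescence from a UAS-regulated Photinus luciferase reporter in stably transfected Drosophila Schneider cells is measured; decreased signal marks ROR gamma inhibition. Fusion expression is induced by 700 uM copper sulfate for 20 hr.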
SW480 rerep: DNA re-replication induction in SW480 cells | 340,000 tested, 1.8% active | SW480 DNA re-replication, Hoechst DNA content imaging, 48 h | AID 624297 | Potency, µM (series often up to 46.1 µM), for inactives: at the top dose re-replication activation, most hits filed as activators; note: % of control where 0% means no effect; nearly all actives have a fitted effect of over 55% in size
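Per well, 250 cells were exposed to pinned compound for 48 hr. Nuclear DNA was visualised with Hoechst (40 min, 37 C) and total object intensity recorded by fluorescence scanning.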
Gal4-VP16 FLuc: inhibits Gal4-VP16 luciferase reporter, ROR gamma counter-screen. Drosophila S2 Gal4-VP16 UAS-luciferase, luminescence, 20 h. Potency, µM (top dose mostly 53.6 µM), for the others: top-dose activity, negative = inhibition, actives largely listed as inhibitors. 310,000 tested, 3.5% active. AID 2546;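 note: Gal4-VP16 expression switched on by copper sulfate through the metallothionein promoter; % is set by controls: 0 for no effect and ±100 for the full control effect; nearly all actives have a fitted effect of over 50% in size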
KB-3-1 cytotox: kills parental KB-3-1 adenocarcinoma cells | KB-3-1 viability, CellTiter-Glo ATP luminescence, 72 h | Potency, µM (highest dose often 46.1 µM), most hits filed as cytotoxic | 400,000 tested, 1.4% active | AID 1347075; note: % is set by controls: 0 for no effect and ±100 for the full control effect; nearly all actives have a fitted effect of over 60% in size
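Cytotoxicity measured as CellTiter-Glo luminescence after 72 h at 37 C. Compound titrations were pinned onto drug-naive KB-3-1 parental adenocarcinoma cells grown in DMEM with 10% FBS, and normalized data fitted to concentration-response curves.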
KB-V1 MDR tox: KB-V1 MDR subline cytotoxicity; KB-V1 MDR cells viability, CellTiter-Glo, 72 h; Potency, µM (highest dose often 46.1 µM), actives largely listed as cytotoxic; 400,000 tested, 3.4% active; AID 1347076; note: % is set by controls: 0 for no effect and ±100 for the full control effect; nearly all actives have a fitted effect of over 60% in size
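Drug-selected KB-V1 cells, grown in DMEM lacking phenol red with 10% FBS, receive compound titrations; after three days at 37 degrees C, surviving cell ATP is quantified by CellTiter-Glo luminescence and responses normalized and curve-fitted.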
MCF10A rerep: induces DNA re-replication in MCF 10a normal breast cells. MCF 10A DNA re-replication, Hoechst nuclear intensity, 48 h. Potency, µM (titrated, usually from 46.1 µM), for the others: at the highest dose activity, positive = re-replication, actives largely listed as activators. 350,000 tested, 2.9% active; note: % of control where 0% means no effect; nearly all actives have a fitted effect of over 50% in size
* marks the source's active call; other numbers are inactive results; i = inactive; ? = inconclusive; nt = not tested or not shown; [ ] = another dose, or the depositor's remark. Calls come from the whole dose curve; as a rule, active = well fitted curve in the direction sought with a large enough effect; inconclusive = small, poorly fitted or top-dose-only effect, or another doubt; inactive = no such curve, though single readings can be large; an effect the other way counts as inactive or inconclusive. Potency is the fitted concentration of half-maximal effect.

SMILES | RORgamma inh | SW480 rerep | Gal4-VP16 FLuc | KB-3-1 cytotox | KB-V1 MDR tox | MCF10A rerep
CC(=O)C(C)n1c(CN(C)Cc2ccccc2)nc2c1c(=O)n(C)c(=O)n2C (centres undefined) | -1% | 3%[1.84 µM] | ? | i | i | -12%
CCC(=O)Nc1sc2c(c1C#N)CCC2 | 2% | -3% | 11% | i | i | -3%
COc1cccc(CNC(=O)c2ccc(-c3nc(CS(=O)(=O)c4ccccc4)c(C)o3)cc2)c1 | nt | nt | nt | i | ? | nt
O=S(=O)(CCSc1nc2ccccc2s1)c1nc2ccccc2s1 | 7.1µM* | ? | 16µM* | ? | ? | ?
Cc1nc2ccccc2c(=O)n1-c1ccc(NC(=O)C(F)(F)F)cc1 | nt | nt | nt | i | i | nt
COc1ccc(S(=O)(=O)Nc2cc(C(=O)NC(C)C)ccc2N2CCOCC2)cc1 | -9% | -3% | 4% | ? | ? | 16%
CCN/N=C(\Cc1nc2ccccc2[nH]1)c1ccccc1 | ? | 16% | -15% | i | i | 21µM*
CCCCC(=O)NC(=S)NNS(=O)(=O)c1ccccc1 | 13µM* | -1% | 20µM* | i | i | 3%
COc1ccccc1Cn1c(=S)[nH]c2ccccc2c1=O | 10µM* | 0% | 14µM* | i | i | 7%
O=C(NCCc1ccc(Cl)cc1)c1ccc2nc(N3CCOCC3)sc2c1 | 36% | 4% | ? | i | i | 21µM*
CCOC(=O)c1sc(NC(=O)CSc2ccccn2)c(C#N)c1C | -6% | 15% | -23% | i | i | 21µM*
O=C(Nc1cccc(Cl)c1)c1ccc2nc(CCc3ccccc3)oc2c1 | nt | nt | nt | i | ? | nt
CCOC(=O)/C(=C/c1c(C)n(C)c2ccc([N+](=O)[O-])cc12)C(C)=O | 13µM* | ? | ? | 23µM* | ? | 15µM*
CC(C)Oc1ccc(CNC(=O)CN2C(=O)c3cccnc3Oc3ccc(Cl)cc32)cc1 | nt | nt | nt | ? | i | nt
COc1cc2[nH]c(=S)nc(NCC3CCCO3)c2cc1OC (centres undefined) | -22% | -1% | 11% | i | i | 4%
CC(=O)N1CCN(C(=O)c2[nH]c(C(F)(F)F)nc2-c2ccccc2)CC1 | nt | nt | nt | i | i | nt
O=c1[nH]n(CCO)c(=O)c2cccnc12 | 0% | -12% | 4% | i | i | -4%
O=C(COC(=O)C1CC1)NCCc1ccc(Cl)cc1 | nt | 3.7µM* | nt | i | i | 1%
Cc1nc(N2CCN(c3ccccn3)CC2)c2c(C)c(C(=O)Nc3ccccc3F)sc2n1 | 2% | -5% | -12% | 21µM* | ? | 1%
O=C(Nc1cc(=O)c2ccccc2o1)N1CCCCC1 | -3% | 15% | 11% | i | 12µM* | ?
O=C(N/N=C/c1ccccn1)c1cccc([N+](=O)[O-])c1 | 4.5µM* | ? | 13µM* | i | i | 16%
Cc1cc(C(=O)Cn2nc(C(=O)O)c3ccccc3c2=O)c(C)n1C1CC1 | 20% | -2% | -2% | i | i | -1%
CCCCn1c(=NC(=O)c2c(-c3c(F)cccc3Cl)noc2C)c(C(=O)OCC)cc2c(=O)n3ccccc3nc21 | nt | nt | nt | i | i | nt
COC(=O)c1ccccc1NC(=O)CCC(=O)N1CC(C)Oc2ccc(C)cc21 (centres undefined) | 13% | -10% | 0% | i | i | -4%
CN(Cc1cccs1)c1ncnc2sccc12 | -14% | 0% | 1.3µM* | i | i | 16%
SMILES | RORgamma inh | SW480 rerep | Gal4-VP16 FLuc | KB-3-1 cytotox | KB-V1 MDR tox | MCF10A rerep
C=CCn1c(=O)c2c3c(sc2n2c(Nc4ccc(OC)cc4)nnc12)CCCC3 | 1% | -2% | 5% | ? | ? | 13%
Cc1ccccc1NC(=S)Nc1cccc2cnccc12 | 10µM* | 0% | -11% | i | ? | 1%
Cc1ccc(NC(=O)NCCOCCn2c(=O)oc3ccccc32)c(C)c1 | nt | nt | nt | i | i | nt
Cc1ccc(S(=O)(=O)C(C#N)c2nc3ccccc3nc2N2CCN(C)CC2)cc1 (centres undefined) | -12% | 13% | 1% | ? | i | ?
Cc1ccc(C(C)C)c(OCC(O)CN2CCc3ccccc3C2)c1 (centres undefined) | -6% | ? | 22µM* | ? | ? | ?
Cc1nc2c(c(C)c1CCC(=O)Nc1cccc(C(F)(F)F)c1)c(=O)n(C)c(=O)n2C | nt | nt | nt | i | i | nt
Nc1nnc(COc2ccc(Br)cc2Br)s1 | 3% | -2% | -6% | i | i | -4%
CCCC(C(=O)NCc1ccco1)N(C(=O)CNS(=O)(=O)c1ccccc1)c1ccc(OC)cc1 (centres undefined) | -6% | 11%[1.84 µM] | 0% | i | i | 3%
Brc1ccc(-c2csc(N/N=C/c3ccco3)n2)cc1 | -27% | 10% | 4% | i | i | 11%
Cc1nn(-c2ccccc2)c(Cl)c1CN(C(=O)CCl)c1ccc(Cl)cc1 | -7%[10 µM] | 3.3µM* | ? | ? | 21µM* | ?
CCCCc1c(-c2ccccc2OC)ncn1Cc1ccc(Cl)cc1 | nt | nt | nt | ? | 21µM* | nt
COc1cc(/C=N/NC(=O)c2ccncc2)ccc1OC(=O)c1cccc(Br)c1 | -28% | -17% | -22% | i | i | -19%
O=C(/C=C/c1cccs1)N1CCN(Cc2ccc3c(c2)OCO3)CC1 | 40% | -1% | 2% | i | 18µM* | 11%
COc1ccccc1Nc1nc(-c2c(C)[nH]c3ccccc23)cs1 | -3% | 10µM* | 0% | i | i | 5.8µM*
CCOC(=O)c1nnc(-c2ccccc2)nc1NCc1ccc(Cl)cc1 | 18% | 1% | 11% | i | i | ?
O=C(NCC1CCCO1)c1cccc(S(=O)(=O)N(Cc2ccccc2)c2ccccc2)c1 (centres undefined) | nt | -4% | nt | i | 8.2µM* | 20%
COc1ccc(CNC(=O)c2cc(S(=O)(=O)N3CCCCC3)ccc2N2CCOCC2)cc1OC | nt | 11% | nt | i | 23µM* | 11%
Cc1cc(-c2nc3ccccc3o2)c2ccccc2n1 | ? | 7% | -2% | i | 13µM* | 5%
Oc1c(C(c2ccccc2F)N2CCC3(CC2)OCCO3)sc2nc(-c3ccco3)nn12 (centres undefined) | nt | nt | nt | i | i | nt
CC(=O)Nc1ccc(NC(=O)[C@H](C)NC(=O)c2ccco2)cc1 | -4% | 5% | 1% | i | i | -5%
Cc1ccc(NC(=O)CC2Sc3ccccc3NC2=O)c(C)c1 (centres undefined) | nt | nt | nt | 16µM* | ? | nt
Cc1nnc(SCC(=O)N(C)CC(=O)Nc2ccc(F)cc2)n1Cc1ccccc1 | 22% | -1% | -1% | i | i | -2%
CC(C)COc1ccc(-c2nn(-c3ccccc3)cc2C(=O)Nc2nccs2)cc1 | 2.5µM* | ? | 4.5µM* | i | i | -178%[0.0737 µM]
